Assay results: ChEMBL document CHEMBL4513216, “Probing the Open Global Health Chemical Diversity Library for Multistage-Active Starting Points for Next-Generation Antimalarials” (ACS Infect Dis, 2020)
Among all 69,000 compounds or so, about 8,600 (12%) showed an effect of 50% or more. The full list was thinned out, with strong results kept by preference.

tested on: Plasmodium berghei; assay: Screen against P. berghei liver stage (PbLuc), transformed with Luciferase, at 10uM; format: functional, HepG2; settings: tested at 10 uM

Compound | INHIBITION [%]
Cc1ccc(Cl)cc1N1CCC(CNC(=O)Cn2cccn2)C1 (centres undefined) | 10.083
Oc1cc(CN2CCCCC2c2cccnc2)nc2c(F)cccc12 (centres undefined) | 54.4
CCc1nc(C2CCCN2CCCS(N)(=O)=O)no1 (centres undefined) | 31.9
COCCOCC1CCN(C(=O)c2ccc3[nH]cnc3c2)C1 (centres undefined) | -24.9
CCOCC(=O)NCC1CCN(Cc2ccsc2)CC1 | 60
CC(C)N1CCCC(C(=O)N2CCN(c3cccc(C(=O)O)c3)CC2)C1 (centres undefined) | 21.2
COCCCNC(=O)CN(C)Cc1ccc(F)cc1Cl | -102
CCCn1nc2c(cc1=O)CN(Cc1c(C)noc1C)CC2 | 2.69
CN(Cc1ccc(Cl)s1)C(=O)c1ccccc1OCC(N)=O | -93.8
Cc1ccc(S(=O)(=O)N(C)c2ccsc2C(=O)NCC(C)C)cc1 | 28.4
O=C(Cc1cccnc1)NC1CCCN(CCCc2ccccc2)C1 (centres undefined) | 8.99
COCC1CC2(CCN(Cc3cccc(C#N)c3)CC2)CN1C(C)C (centres undefined) | -11.2
COc1ccccc1C(=O)N(C)Cc1ncc(C)c(OC)c1C | -11.7
CCC(CO)N(Cc1ccccn1)Cc1c[nH]nc1-c1ccc(F)cc1 (centres undefined) | 78.9
Cc1ccc(C(=O)NC2CCN(C(=O)NCc3ccccn3)CC2)o1 | -4.16
Cc1nc(CN2CCOC3(CCCC3)C2)no1 | 42.5
N#CCCN(C(=O)CN1CCCC1c1ccsc1)c1ccccc1 (centres undefined) | -2.95
Cc1cccc(CNC(C)c2ccc(OCC(=O)NC3CC3)cc2)c1 (centres undefined) | 15.3
CCOc1ccccc1C(C(=O)O)N(C)Cc1nnc(C)o1 (centres undefined) | -0.614
CCCNCc1cc2c(C)cc(C)cc2n2c(=O)n(C)nc12 | 33
COC(=O)[C@H]1CN(C(=O)c2cscn2)C[C@@H]1c1ccc(F)cc1 | 32.8
COCC(=O)N1CCO[C@]2(CCC[C@H]2COC)C1 | 62.9
Cc1nnc2n1CCN(C(C(=O)N1CCCCC1)c1ccccc1)C2 (centres undefined) | 11.15
CC(C)(C)C(=O)N1CCN(CCOc2cccc(C#N)c2)CC1 | -18
O=C(c1coc(COc2ccccc2F)n1)N1CCC[C@H]1CO | 2.611

Compound | INHIBITION [%]
CCS(=O)(=O)N1C[C@H]2CN(Cc3cccc(C)c3)C(=O)[C@H]2C1 | -1.36
COCC1CN(C(=O)c2ccco2)Cc2cn(C)nc21 (centres undefined) | -30.6
Cc1cc(CN2C[C@@H]3COC[C@]3(CNC(=O)N3CCCC3)C2)no1 | 70.7
Cc1nc(CCNc2nc(N(C)C)nc3c2CCCC3)cc(=O)[nH]1 | 24.7
O=C(Cc1ccccn1)N1CCCC(c2nccn2CC2CCC2)C1 (centres undefined) | 10.7
CCc1nnsc1C(=O)NC1CCN(CCOc2ccc(Br)cc2)CC1 | 80
CC(C)NC(=O)N1CCC2(CC1)COc1ccccc1S(=O)(=O)N(C)C2 | 4.57
Cc1ccc(-c2ncc(C(=O)N3CCC[C@H](N)C3)c(O)n2)cc1 | 42.2
CC1CCc2nc(NC(=O)CN(C)C(=O)c3ccco3)sc2C1 (centres undefined) | 31.4
Cc1nc2ccc(C(=O)N3CCC(COc4ccccn4)CC3)cc2[nH]1 | -6.73
Cc1cc2c(=O)n3c(nc2s1)CCN(C(=O)c1ccnn1C)CC3 | -16.5
COc1ccc(NC(=O)c2cnc(C3CCN(C(C)=O)C3)nc2C)cc1 (centres undefined) | 25.55
CC(C)(C)c1nnc2n1C(C(=O)N1CCN(c3ncccn3)CC1)CC2 (centres undefined) | 14.3
O=C(O)C1(n2ccc(-c3ccco3)n2)CCN(Cc2cccnc2)CC1 | 1.48
O=C(O)c1cc2c(nc1-c1ccsc1)CCN(C(=O)C1CC1)CC2 | 40.8
Cc1nnc(CN(Cc2cccc3c2OCO3)CC2CCCO2)n1C (centres undefined) | -31.5
C[C@@H]1CN(Cc2nc(C(N)=O)no2)CC[C@@]1(O)C1CCOCC1 | 59.1
Cn1cnnc1S(=O)(=O)C1CCN(C(=O)c2cccs2)CC1 | 41.8
COCCN1CCN(C(C)c2nc(C3CC3)no2)CC1 (centres undefined) | 28.6
COCc1nc2cc(NCc3cc[nH]n3)ccc2o1 | 67.1
CC(CC(=O)Nc1ncn(CC(=O)NCc2ccccc2)n1)C1CC1 (centres undefined) | 38.8
COc1ccc(C(=O)NCCCOC(C)c2ccccc2)c(OC)c1 (centres undefined) | 84.4
CN1C(=O)C2(CCN(CC3CC3)CC2)c2ccccc21 | 30.7
Cn1cnc2c1CCN(Cc1csc(C3CCCC3)n1)C2 | -19.9
